± gives the standard deviation.
test system: EfPiwi piRISC loaded with L1MC piRNA (26 nt); assay: pre-steady-state target cleavage rate (min^-1); auxiliary factor: 500 nM Ephydatia muelleri Gtsf1; guide: L1MC piRNA 5'p-UAACUAAAUACUAUGCAAGCUGUAGG; MIWI and MILI are mouse PIWI proteins and EfPiwi is from a freshwater sponge; tags in brackets are library labels; higher = faster piRNA-guided slicing of the target
Procedure, shortened: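 Active affinity-purified piRISC carrying one synthetic guide (1 nM) was mixed with a transcribed, DNA-blocked target RNA library […] in HEPES–potassium acetate buffer at 33 °C for 0–8 or 0–960 min, with or without 500 nM GTSF1 partner protein. Uncleaved targets were then sequenced and normalised to depth and to weakly complementary targets. Three trials were pooled, and k3 was capped at 0.0001 min^-1. A burst-and-steady-state fit was applied to obtain the pre-steady-state cleavage rate.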

| Sequence | pre-steady-state target cleavage rate |
| --- | --- |
| UCCUGGAACAGCUGGCAUAGUAUUUAGUUA | 0.00699 ± 0.0026 |
| UCCUGGAUCACCUUGCAUAGUAAUUAGUUA | 0.123 ± 0.049 |
| UCCUGCUACAGCUUCCAUUGUAUUUAGUUA | 0.00266 ± 0.0018 |
| UCCUCCUACAGCUUGCAUUGUUUUUAGUUA | 0.00277 ± 0.0025 |
| UCCUGGAUCAGCUUGGAAAGUAUUUAGUUA | 0.00365 ± 0.0033 |
| UCCUGGAACAGCUUGGAUAGUAUAUAGUUA | 0.00939 ± 0.0043 |
| UCCUGGAUCAGCUUGCAAAGUAUUUAGUUA | 0.0218 ± 0.0057 |
| UCCUCCUACAGCUCUGCAUAGUAUUUAGUUA | 0.0445 ± 0.014 |
| UCCUCGCUACAGCUUGCAUAGUAUUUAGUUA | 0.0505 ± 0.017 |
| UCCUCCUACAGCUUGCAUAGUAUUUGGUUA | 0.00583 ± 0.0021 |
| UCCUGGUAGAGCUUGCAUAGUUUUUAGUUA | 0.0049 ± 0.0026 |
| UCCUGGAAGAGCUUGGAUAGUAUUUAGUUA | 0.00392 ± 0.0027 |
| UCCUGGAUAAGCUUGCAUAGUAUUUAGUUA | 0.0102 ± 0.004 |
| UCCUGGAACAGCAUGCAUAGUAUUUAGUAA | 0.00384 ± 0.0023 |
| UCCUGCUACACCUUGCAUAGUAUUUAGUAA | 0.00559 ± 0.0032 |
| UCCUGGUACAGCUUGCAUAAUAUUUAGUUA | 0.00307 ± 0.0027 |

— the supplement of paper PMC10338343
